Laboratory results reported in article PMC4336329 (PLoS ONE, 2015).
About 14,000 (4.5%) of roughly 310,000 compounds showed an effect of 50% or more. Effects have a minus sign here. What follows is part of a selection rich in strong results, with near analogues and random picks from the rest.

The compounds below were run against human ether-à-go-go-related gene (hERG) potassium channel (human, UniProt Q12809) (assay: primary screen, population patch clamp on CHO cells stably expressing hERG; higher = less effect of the substance).
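Also: peak tail current of the secondary pulse compared with the same well before compound.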

human ether-à-go-go-related gene (hERG) potassium channel, sequence (Q12809 whole entry, looked up): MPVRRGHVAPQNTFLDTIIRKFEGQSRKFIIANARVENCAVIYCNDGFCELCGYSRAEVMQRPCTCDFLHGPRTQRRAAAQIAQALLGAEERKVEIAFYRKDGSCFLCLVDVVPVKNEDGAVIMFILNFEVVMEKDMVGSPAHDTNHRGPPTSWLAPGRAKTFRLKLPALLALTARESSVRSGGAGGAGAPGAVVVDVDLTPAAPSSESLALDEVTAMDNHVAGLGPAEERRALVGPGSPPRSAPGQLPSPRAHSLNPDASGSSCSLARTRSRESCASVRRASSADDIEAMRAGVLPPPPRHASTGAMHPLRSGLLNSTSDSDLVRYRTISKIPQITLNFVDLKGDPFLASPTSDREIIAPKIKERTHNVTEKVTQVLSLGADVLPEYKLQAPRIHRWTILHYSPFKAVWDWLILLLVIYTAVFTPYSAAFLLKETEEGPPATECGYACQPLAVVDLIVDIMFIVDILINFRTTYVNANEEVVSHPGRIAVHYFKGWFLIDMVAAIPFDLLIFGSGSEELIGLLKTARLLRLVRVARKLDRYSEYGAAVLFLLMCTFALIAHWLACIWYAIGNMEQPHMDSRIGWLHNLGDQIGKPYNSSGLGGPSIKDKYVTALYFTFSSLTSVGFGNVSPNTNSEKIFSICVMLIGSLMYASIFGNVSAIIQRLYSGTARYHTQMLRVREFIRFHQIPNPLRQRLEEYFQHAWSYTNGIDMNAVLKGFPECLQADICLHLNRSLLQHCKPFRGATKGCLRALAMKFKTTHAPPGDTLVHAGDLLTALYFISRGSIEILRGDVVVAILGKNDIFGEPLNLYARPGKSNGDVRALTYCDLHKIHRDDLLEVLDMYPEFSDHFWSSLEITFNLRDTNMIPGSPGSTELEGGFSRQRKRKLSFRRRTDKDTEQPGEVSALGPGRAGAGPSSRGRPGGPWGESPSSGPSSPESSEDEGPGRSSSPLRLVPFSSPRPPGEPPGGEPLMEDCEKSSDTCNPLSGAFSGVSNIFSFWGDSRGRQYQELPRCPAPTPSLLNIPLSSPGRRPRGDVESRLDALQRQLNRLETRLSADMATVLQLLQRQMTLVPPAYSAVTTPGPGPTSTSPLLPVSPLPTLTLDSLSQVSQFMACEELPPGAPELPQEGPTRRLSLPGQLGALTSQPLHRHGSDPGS

Row | SMILES | hERG current change (%, negative = inhibition) at 10uM [%]
1 | COc1cccc(NC(=O)NCCCN2CCN(c3ccc(F)cc3)CC2)c1 | -73.2
2 | COc1cccc2c1Oc1ncccc1N(C(=O)CCC(=O)NCc1ccc(C)cc1)C2 | -34.4
3 | O=C(OCc1ccccc1)/C(=C/c1cccc([N+](=O)[O-])c1)NC(=O)c1ccco1 | -63.3
4 | COc1cccc(-c2nc3n(n2)C(c2cccs2)C(C(=O)Nc2cccnc2)=C(C)N3)c1 (stereo not drawn) | -72.3
5 | COc1ccc(C2/C(=C(\O)c3ccc4c(c3)OCCO4)C(=O)C(=O)N2CCCN(C)C)cc1 (stereo not drawn) | 17
6 | CCN(CC)CCOc1nc(C)nc2c1oc1ccccc12.Cl | -64.6
7 | CC(=O)Nc1ccc(S(=O)(=O)N2CCC(C(=O)NCc3ccco3)CC2)cc1 | 0.324
8 | Cc1c(OCC(=O)NC2CCN(Cc3ccccc3)CC2)ccc2c3c(c(=O)oc12)CCC3 | -47.7
9 | CCc1ccc(NC(=O)CNCc2ccc(OC)c(OC)c2)cc1.O=C(O)C(=O)O | -21.3
10 | C=CCn1c(CCNC(=O)c2cccs2)nnc1SCC(=O)c1ccc(Cl)cc1 | -38.5
11 | OCc1cn(-c2ccccc2)nc1-c1ccc2c(c1)OCCO2 | 5.83
12 | CN1CCN(CCCN(Cc2cccs2)C(=S)Nc2ccc(Cl)cc2)CC1 | -71.8
13 | COc1cc(NC(=O)[C@@H](NC(=O)c2ccco2)C(C)C)c(OC)cc1NC(=O)c1ccccc1 | -36
14 | COc1cccc(NC(=O)c2cccnc2)c1 | 11.2
15 | CC(CCc1ccc(O)cc1)NCc1ccc(Br)cc1 (stereo not drawn) | -76.2
16 | N#Cc1c(N)nc2c(c1-c1ccccc1)CCCC2 | -1.63
17 | CCCN1C2CCCC1CC(NC(=S)Nc1cccc(C)c1)C2 (stereo not drawn) | -44.5
18 | C[C@H](NC(=O)N1CCC(Cc2ccccc2)CC1)C(=O)O | 15.5
19 | CN(CC(=O)Nc1ccc(C#N)cc1)CC(=O)Nc1ccc(N2CCOCC2)cc1 | -56.3
20 | Cc1cccc(N2CCN(CC(=O)Nc3nccs3)CC2)c1C | -45.3

Row | SMILES | hERG current change (%, negative = inhibition) at 10uM [%]
21 | Nc1nc(CSC(=S)N2CCN(c3ccccc3)CC2)nc(Nc2ccccc2)n1 | 0.151
22 | CC1CCCCN1S(=O)(=O)c1ccc(NC(=O)c2cccs2)cc1 (stereo not drawn) | -11.3
23 | COc1ccc(C(CCN2CCN(c3ccccc3)CC2)c2c(O)cc(OC)cc2OC)cc1 (stereo not drawn) | -30.5
24 | N#C/C(=C\c1ccc(N2CCOCC2)o1)C(=O)NCC1CCCO1 (stereo not drawn) | -0.262
25 | O=C(Nc1cccc(Cl)c1N1CCCC1)c1ccco1 | 6.11
26 | COc1ccc([C@@H]2CC=C(C(=O)O)[C@H](c3ccc(F)cc3)N2S(=O)(=O)c2ccc(C)cc2)cc1OC | 10.5
27 | O=C(Nc1ccccc1C(F)(F)F)N1CCN(C(c2ccccc2)c2ccccc2)CC1 | 15.5
28 | COCCN(C(=O)CNC(=O)c1ccco1)C(C(=O)NC1CCCCC1)c1cccnc1 (stereo not drawn) | 20.1
29 | CC(=O)c1ccc(OCC(O)CN2CCN(Cc3ccccc3)CC2)cc1.Cl (stereo not drawn) | -48.2
30 | CC(C)c1ccccc1OCCNC(=O)c1cncc(Br)c1 | -60.6
31 | O=C(O)CC1S/C(=N\N=C/c2ccccc2O)N(c2ccc(O)cc2)C1=O (stereo not drawn) | 9.18
32 | O=C(c1cc2cc(F)ccc2[nH]1)N1CCN(Cc2ccc3c(c2)OCO3)CC1 | -0.31
33 | Cc1ccc(CN2CCSc3ccc(C(=O)N4CCC5(CC4)OCCO5)cc32)cc1 | -49.1
34 | COc1cc(CNCCNCC(C)O)ccc1OCc1ccc(Cl)nc1 (stereo not drawn) | -8.7
35 | CCCNC(=O)N1CCC(c2nc3ccccc3s2)CC1 | -16.8
36 | CC(NC(=O)Cc1ccccc1F)c1ccc(F)cc1 (stereo not drawn) | 6.9
37 | O=C(CSc1nnc(CNC(=O)c2ccco2)o1)Nc1cccc(C(F)(F)F)c1 | -48.3
38 | COc1ccc(N(CC(=O)NCc2cccc(OC)c2)S(=O)(=O)c2c(C)noc2C)cc1 | -41.1
39 | CCc1nnc(NC(=O)CCN2C(=O)/C(=C/c3cc(OC)c(OC)c(OC)c3)SC2=S)s1 | 8.4
40 | Cc1ccnc2c(N3C(=O)C4C5c6ccccc6C(c6ccccc65)C4C3=O)cccc12 (stereo not drawn) | -2.78

Row | SMILES | hERG current change (%, negative = inhibition) at 10uM [%]
41 | Cc1c(C)c(C)c(CN2CCSCC2)c(C)c1C | 18.4
42 | CC(=O)c1ccccc1NC(=O)C1C2CCC(O2)C1C(=O)O (stereo not drawn) | 8.81
43 | CCCOc1ccc(-c2c(C(=O)N/N=C/c3ccccc3)nnn2-c2nonc2N)cc1 | 4.98
44 | CN(CC(O)COc1ccc(OCC(O)CN(C)C2CCCCC2)cc1)C1CCCCC1 (stereo not drawn) | 8.06
45 | Cc1cccc(-c2nc(CSCC(=O)NCCCN3CCOCC3)c(C)o2)c1 | -11.3
46 | COc1ccc(COC(=O)C2CC(=O)N(Cc3ccccc3)C2)cc1 (stereo not drawn) | -34.1
47 | CC(C)n1c(O)c(N=NC(=O)CNC(=O)Cc2ccc(Cl)cc2)c2ccccc21 | -39.1
48 | COc1ccc(C2CN(C)CC2C(=O)c2ccc(F)cc2)cc1Cl (stereo not drawn) | -78.7
49 | CCCc1nc2oc3c(=O)[nH]cnc3c2c2c1CCCC2 | -56.5
50 | Nc1nc(CSC(=S)N2CCOCC2)nc(Nc2ccc(F)cc2)n1 | 7.31
51 | O=C(CSc1nc2ncccc2[nH]1)NC1CCCC1 | 7.42
52 | CCOc1ccc(NC(=O)CN2CCN(C(=O)C3CCCO3)CC2)cc1 (stereo not drawn) | -32.6
53 | O=C(c1ccc(Br)o1)N1CCN(c2ncccn2)CC1 | 0.956
54 | COc1ccc(NC(=O)CCN2C(=O)c3ccncc3C2=O)cc1OC | -7.46
55 | CC(=O)NC1C(Oc2ccccc2C)OC2COC(c3ccco3)OC2C1O (stereo not drawn) | 3.59
56 | Nc1nccnc1C(=O)OCC(=O)Nc1ccc2[nH]c(=O)[nH]c2c1 | 17
57 | COc1ccc(C(CC(=O)Nc2cc([N+](=O)[O-])ccc2OC)c2ccccc2)cc1 (stereo not drawn) | 8.82
58 | CC(=O)c1cccc(NC(=O)CCn2c(=S)oc3ccccc32)c1 | 9.8
59 | Cc1ccc(-c2nc(NCCCO)c3ccccc3n2)cc1 | -41.2
60 | Cc1ccc([C@@H]2C[C@H]3CN(Cc4cccc(Cl)c4)C(=O)[C@]34CCCN24)o1 | -34.3
